Most compounds without a hit are left out; they make up all but 2.9% or so of the library.
KLK7 zymogen act – activators of human kallikrein-7 zymogen. P49862. purified proKLK7, EDANS-DABCYL substrate fluorescence; 100% is mature enzyme control, 0% vehicle. activation, % at 7 µM. 370,000 tested, 0.9% active;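 active means activation above the mean of all tested compounds plus 3 SD, computed per campaign excluding outliers beyond control limits, cut at about 13% in these data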
Target sequence (P49862 whole entry, looked up): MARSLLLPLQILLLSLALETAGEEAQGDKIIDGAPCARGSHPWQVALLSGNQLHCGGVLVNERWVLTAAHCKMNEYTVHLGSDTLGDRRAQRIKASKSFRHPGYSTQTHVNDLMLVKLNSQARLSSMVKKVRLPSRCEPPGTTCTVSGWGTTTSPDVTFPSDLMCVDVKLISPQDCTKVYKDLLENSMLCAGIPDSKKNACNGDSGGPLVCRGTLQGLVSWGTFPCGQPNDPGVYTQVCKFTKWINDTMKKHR
PLCb3 inh – inhibitors of human phospholipase C beta3. Q01970. Purified PLC-beta3, fluorogenic substrate, fluorescence. inhibition, % at 12.2 µM. 370,000 tested, 0.18% active. AID 720704; in the data active means inhibition above about 11%
PLC-gamma1 inh – inhibitors of human phospholipase C gamma1. P19174. purified PLC-gamma1, fluorogenic substrate, fluorescence. inhibition, % at 12.2 µM. 370,000 tested, 0.84% active. AID 720700; in the data active means inhibition above about 9.5%
ADAM17 inh – ADAM17 inhibition, QFRET primary screen | P78536 | recombinant ADAM17, EDANS/DABCYL FRET peptide cleavage | inhibition, % at 6.95 µM | 370,000 tested, 0.83% active;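 active means inhibition above the mean of compounds lying between control limits plus 3 SD, set per campaign, cut at about 8.5% in these data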
ADAM10 inh – inhibits human ADAM10 | O14672 | recombinant ADAM10, EDANS/DABCYL FRET peptide cleavage, 3 h | inhibition, % at 7 µM | 370,000 tested, 0.62% active | AID 720582;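 active means inhibition above a per-campaign cutoff equal to the mean of compounds falling between control-based bounds plus 3 SD, cut at about 20% in these data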
ADAM10 ctr – counter-screen for ADAM17 exosite inhibitors: inhibitors of human ADAM10 | shares compounds with ADAM17 inh | 2,900 tested, 47% active | recombinant ADAM10, EDANS/DABCYL FRET peptide cleavage, 3 h | AID 743256 | inhibition, % at 6.95 µM;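 active means mean inhibition over the triplicate runs exceeds the activity threshold set in the earlier primary screen, cut at about 20% in these data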
ADAM17 confirm – confirmation of inhibitors of human ADAM17. shares compounds with ADAM17 inh. recombinant ADAM17, EDANS/DABCYL QFRET peptide cleavage. inhibition, % at 6.95 µM. 2,900 tested, 65% active. AID 743257;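 active means mean inhibition across replicates above the hit cutoff set in the primary screen, cut at about 8.5% in these data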
Large screens that a line does not name were inactive (follow-up assays come after a bar, where shown).

CCOC(=O)c1c(-c2ccccc2)csc1NC(=O)CSc1nncs1	ADAM17 inh 9.0 | ADAM10 ctr inactive | ADAM17 confirm 13
CCn1c(-c2ccccc2Cl)nn(CC(=O)Nc2cc(Cl)ccc2Cl)c1=S	ADAM17 inh 12 | ADAM10 ctr inactive | ADAM17 confirm inactive
CC(=O)c1cccc(NC(=O)COC(=O)CCC(=O)c2ccc(F)cc2)c1	ADAM17 inh 8.9 | ADAM10 ctr inactive | ADAM17 confirm inactive
Clc1ccc2[nH]cc(-c3nnnn3-c3ccccc3)c2c1	ADAM17 inh 8.9 | ADAM10 ctr 29 | ADAM17 confirm 16
C/C(=N\NC(=S)NCCc1ccccc1)c1ccc(Cl)cc1	ADAM17 inh 9.6 | ADAM10 ctr inactive | ADAM17 confirm inactive
NC(=NCCc1c[nH]c2ccccc12)NS(=O)(=O)c1ccc2ccccc2c1	ADAM17 inh 9.9 | ADAM10 ctr inactive | ADAM17 confirm 9.4
CCCNC(=O)NC(=O)COC(=O)c1cccc(NS(=O)(=O)c2ccc(F)c(F)c2)c1	none
CCc1nc2c(OCc3ccc(Cl)cc3Cl)cccn2c1N(C)C(=O)C1CC1	none
O=C(Nc1ccc2c(c1)OCCO2)C1C(=O)Nc2ccccc2C(=O)N1C1CCCCC1 (stereo not drawn)	none
O=S1(=O)c2ccccc2-c2c(nnn2CC2CCCCC2)CN1C1CC1	none
CCOc1cc(C(c2c(C)[nH][nH]c2=O)c2c(C)[nH][nH]c2=O)cc([N+](=O)[O-])c1O	none
CCC1CCCCN1Cc1nc2ccccc2c(=O)n1CC(C)=O (stereo not drawn)	none
O=C(COc1ccc(Cl)cc1Cl)NCCCCc1ccccc1	ADAM17 inh 17.5 | ADAM10 ctr 30.6 | ADAM17 confirm 12.5
COC(=O)[C@@]12C[C@@H](CC(=O)NCc3cccc4ccccc34)C(=O)N(Cc3ccc4c(c3)OCO4)C1=CCC(C)(C)C2	ADAM17 inh 8.9 | ADAM10 ctr 20.3 | ADAM17 confirm 11.7
O=C(NCc1cccnc1)Nc1ccc2c(c1)OCO2	none
FC(F)(F)c1cc(C(F)(F)F)c2ccc(Oc3ccccc3)nc2n1	none
O=C(NCC(=O)N1CCN(C(c2ccccc2)c2ccccc2)CC1)c1ccccc1Br	ADAM17 inh 12 | ADAM10 ctr 20 | ADAM17 confirm 12
CC(=O)N1CCN(C(=O)c2ccc(Oc3ccccc3)cc2)CC1	none
OC(c1cccc(Cl)c1)c1nc(/C=C/c2ccc(C(F)(F)F)cc2)cs1 (stereo not drawn)	ADAM17 inh 12 | ADAM10 ctr inactive | ADAM17 confirm inactive
CC(C)c1ccc(NC(=O)C2CCCN(S(=O)(=O)c3ccc4c(c3)C(C)(C)C(=O)N4C)C2)cc1 (stereo not drawn)	ADAM17 inh 9.6 | ADAM10 ctr inactive | ADAM17 confirm 8.8
Cc1nn(CCCC(=O)Nc2cc(Oc3ccccc3)cc([N+](=O)[O-])c2)c(C)c1[N+](=O)[O-]	ADAM17 inh 12 | ADAM10 ctr 39 | ADAM17 confirm 20
O=C(Nc1ccccc1)c1ccc(-c2ccccc2C(F)(F)F)o1	ADAM17 inh 9.2 | ADAM10 ctr inactive | ADAM17 confirm inactive
C=CC[C@@H](CC(=O)N[C@@H](CO)Cc1ccccc1)C(=O)N[C@H](COC(=O)[C@H](CC=C)CC(=O)OC(C)(C)C)Cc1c[nH]c2ccccc12	ADAM17 inh 9.9 | ADAM10 ctr 44.2 | ADAM17 confirm 22.9
O=c1cc(-c2ccccc2Cl)oc2c(NS(=O)(=O)c3ccccc3OC(F)(F)F)ccc(O)c12	ADAM17 inh 8.9 | ADAM10 ctr 34 | ADAM17 confirm 20
O=C(CCc1ccccc1)N[C@H]1[C@@H](OC(=O)C2CC2)CCC[C@@]12C(=O)N(Cc1ccccc1)c1ccccc12	none
C=CCN1C(=O)[C@@H](CC(=O)NCCC(C)C)[C@]2(C(=O)OC)CCCCC=C12	none
Cc1ccccc1N1CCN(C2CCCN(C(=O)c3cn4cccc(C)c4n3)C2)CC1 (stereo not drawn)	none
